From PubChem BioAssay (NCATS) come the findings set out here.

Structures are written as SMILES.

This experiment in a line: qHTS profiling for inhibitors of Plasmodium falciparum (DD2) proliferation (AID 743323). Particulars: lower = more inhibition; at 28.7 µM (top of the series). The source says:
Plasmodium falciparum is a virulent malarial parasite that kills 1-2 million people worldwide each year. Transmitted by mosquitoes, the sporozoite form of the parasite enters the blood stream to infect hepatocytes, where they become merozoites that infect red blood cells (erythrocytes). Within erythrocytes, merozoites begin a […] cycle of growth and division, after which the parasite is released to infect new red blood cells. Gametocytes, which form within erythrocytes as well, circulate in the bloodstream and are ingested by the mosquito, thereby completing the life cycle. To profile malarial isolates for differential chemical responses and to identify inhibitors of malarial growth, an assay that measures P. falciparum growth and replication within erythrocytes was employed. This assay uses a DNA binding fluorescent dye (SYBR Green) to detect parasite DNA following cell lysis. Because mature erythrocytes lack DNA, only Plasmodium-derived DNA is detected.
The SYBR Green viability assay was adapted from a method described previously (Plouffe et al., 2008). For screening 3 ul culture medium was dispensed into 1536 well black clear bottom plates (Aurora Biotechnologies) using a Multidrop Combi (Thermo Fisher Scientific Inc.), 23 nL compounds in DMSO were added by a pin tool (Kalypsys), and 5 ul of erythrocytes infected with P. falciparum (0.3% parasitemia, 2.5% hematocrit final concentration) were added. The plates were incubated at 37 C in a humidified incubator in 5% CO2 for 72 h, and 2 ul lysis buffer (20 mM Tris HCl, 10 mM EDTA, 0.16% saponin, […]% triton X, 10X SYBR Green I supplied as 10,000X […] by Invitrogen) was added to each well. The plates were mixed for 25 sec with gentle shaking and incubated overnight at room temperature in the dark. The following morning, fluorescence intensity at 485(14) nm excitation and 535(25) nm emission wavelengths was measured on an EnVision (Perkin Elmer) plate reader. Plate reads were normalized relative to the control inhibitor (0.29 uM artemisinin) and vehicle (DMSO) wells present on each plate and then corrected by an algorithm using vehicle-only control plates at the beginning and end of the compound plate stack.
Background: Quantitative high-throughput screening tests each substance at several concentrations.
With `O=C(NCCN1CCCC1)[C@H](Cc1ccc(OS(=O)(=O)c2cccc3cnccc23)cc1)NS(=O)(=O)c1cccc2cnccc12`, the activity, percent of control worked out at 49.2%. The figure for `O=C([C@H](Cc1ccc(O[S+](=O)([O-])c2cccc3cccnc23)cc1)N[S+](=O)([O-])c1cccnc1)N1CCN(c2ccccc2)CC1` is 0.179%; for `Cc1noc(C)c1C(=O)N1CCC2(CCCN(C(c3ccccc3)c3ccccc3)C2)CC1` it is 22.6%; for `N[C@@H](Cc1ccc(O[S+](=O)([O-])c2cccc3cnccc23)cc1)C(=O)N1CCN(c2ccccc2)CC1` it is 3.27%. The figure for `O=C([C@@H](Cc1ccc(O[S+](=O)([O-])c2cccnc2)cc1)N[S+](=O)([O-])c1cccc2cccnc12)N1CCN(c2ccccc2)CC1` is 0.464%; for `CC(C)(C)c1cc(O)c(CN)c(C(C)(C)C)c1` it is 0.498%. The result for `CN1CCN(C(=O)[C@H](Cc2ccc(O[S+](=O)([O-])c3cccc4cnccc34)cc2)N[S+](=O)([O-])c2cccc3cnccc23)CC1` reads 9.98%; that for `N[C@@H](Cc1ccc(OS(=O)(=O)c2cccnc2)cc1)C(=O)N1CCN(c2ccccc2)CC1`, 15.1%. On to `COC(=O)[C@H](Cc1ccc(O[S+](=O)([O-])c2cccc3cnccc23)cc1)N(C)[S+](=O)([O-])c1ccc2cnccc2c1`, for which the activity, percent of control is 3.76%. As for `CNC1CCC(N(Cc2ccc(OC)c(-c3ccc(C#N)cc3)c2)C(=O)c2sc3ccccc3c2Cl)CC1` (centres undefined), the activity, percent of control was -0.637%. For `N[C@@H](Cc1ccc(O[S+](=O)([O-])c2cccc3cccnc23)cc1)C(=O)N1CCN(c2ccccc2)CC1`, the activity, percent of control was determined as 1%. The figure for `CC(C)(C)OC(=O)N[C@@H](Cc1ccc(O[S+](=O)([O-])c2cccc3cnccc23)cc1)C(=O)N1CCN(c2ccccc2)CC1` is -0.0871%; for `CC(C)(C)OC(=O)N[C@@H](Cc1ccc(O[S+](=O)([O-])c2cccnc2)cc1)C(=O)N1CCN(c2ccccc2)CC1` it is 0.682%; for `O=C([C@H](Cc1ccc(O[S+](=O)([O-])c2cccnc2)cc1)N[S+](=O)([O-])c1cccc2cnccc12)N1CCN(c2ccccc2)CC1` it is 4.11%.
